In PubChem BioAssay (NCATS):
Records with an inconclusive call do not appear. Active and inactive are the calls of the source. Unless noted, calls come from the whole dose curve; as a rule, active = well fitted curve in the direction sought with a large enough effect; inconclusive = small, poorly fitted or top-dose-only effect, or another doubt; inactive = no such curve, though single readings can be large; an effect the other way counts as inactive or inconclusive.

What was measured:
[1] = AP1 Signaling Pathway (AID 357; active = well fitted curve in either direction with a large enough effect, not every such curve was filed as active;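 note: ME-180 reporter cells stimulated with EGF at its EC50 level; % is set by controls: 0 for no effect and ±100 for the full control effect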); details: ME-180 AP-1-bla reporter, EGF-induced, beta-lactamase ratio, 5 h; at 7.69 µM (top of the series) unless noted
Outline: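 Titration-series screen for positive or negative modulators of EC50 EGF-induced signaling in ME-180 cells carrying an AP-1-driven beta-lactamase reporter. After 5 hours at 37 degrees Celsius, CCF4 460nm/530nm emission ratio gave %Activity; AC50 values derived.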

[2] = target: Cytochrome P450 1A2 (Homo sapiens) (UniProt P05177); experiment: p450-cyp1a2 (AID 410; calls by dose curve;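 note: -100% = full effect of reference inhibitor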)
Chain of Cytochrome P450 1A2 (Homo sapiens) (P05177 whole entry, looked up): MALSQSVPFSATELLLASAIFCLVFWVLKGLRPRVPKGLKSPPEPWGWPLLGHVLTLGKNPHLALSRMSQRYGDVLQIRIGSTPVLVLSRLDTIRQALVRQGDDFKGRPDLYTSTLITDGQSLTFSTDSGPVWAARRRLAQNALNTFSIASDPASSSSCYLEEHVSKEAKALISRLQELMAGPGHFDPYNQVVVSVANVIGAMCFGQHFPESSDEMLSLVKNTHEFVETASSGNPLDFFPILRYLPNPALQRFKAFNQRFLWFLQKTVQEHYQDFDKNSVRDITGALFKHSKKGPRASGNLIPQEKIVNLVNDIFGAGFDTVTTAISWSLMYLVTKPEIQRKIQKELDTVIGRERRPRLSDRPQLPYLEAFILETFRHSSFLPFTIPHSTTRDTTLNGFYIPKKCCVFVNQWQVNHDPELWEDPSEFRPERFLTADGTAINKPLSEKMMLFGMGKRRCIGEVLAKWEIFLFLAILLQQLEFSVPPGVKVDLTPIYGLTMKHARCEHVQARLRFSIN
Outline: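 Human CYP1A2 (20nM) demethylated Luciferin-ME at its Km (100uM) in 100mM KPO4. After 10 min compound preincubation, NADPH regeneration ran the reaction 60 min at room temperature. Luciferin was read by luminescence, normalized to 57 uM furafylline.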

[3] = NFAT Signaling Pathway (AID 444; active = well fitted curve in either direction with a large enough effect, not every such curve was filed as active;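 note: carbachol stimulus at about its EC50 of 1 µM final; % is set by controls: 0 for no effect and ±100 for the full control effect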); details: Jurkat NFAT-bla M1, carbachol, beta-lactamase ratio, 5 h; at 7.69 µM (top of the series) unless noted
Outline: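 Jurkat cells with NFAT-driven β-lactamase reporter and co-expressed M1 receptor, stimulated with carbachol (final 1 uM, ~EC50), compound titration, 5 h at 37 °C. CCF4 loaded 1 h at RT; 460/530 nm ratio gave %activity and AC50.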

[4] = Stat Signaling Pathway (AID 446; active = well fitted curve in either direction with a large enough effect, not every such curve was filed as active;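 note: ME-180 cervical cancer cells given 40 pM IL-6 alongside compound; SIE-controlled beta-lactamase reporter measured as 460/530 nm FRET emission ratio; % is set by controls: 0 for no effect and ±100 for the full control effect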); details: ME-180 (cervical carcinoma) SIE beta-lactamase reporter, IL-6 stimulated, 5 h; at 7.69 µM (top of the series) unless noted
Outline: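 IL-6/STAT signaling read in ME-180 cells via an SIE beta-lactamase reporter. Stimulus was 40 pM IL-6 (its AC50) for 5 hrs, so both activation and inhibition register.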

[5] = target: Glucocorticoid receptor (Homo sapiens) (UniProt P04150); experiment: GR-EFC Redistribution (AID 451; calls by dose curve; note: potency is the fitted concentration of half-maximal effect); details: CHO-K1 GR-EFC translocation, beta-gal luminescence, 2 h
Chain of Glucocorticoid receptor (Homo sapiens) (P04150 whole entry, looked up, the tested form may be a part): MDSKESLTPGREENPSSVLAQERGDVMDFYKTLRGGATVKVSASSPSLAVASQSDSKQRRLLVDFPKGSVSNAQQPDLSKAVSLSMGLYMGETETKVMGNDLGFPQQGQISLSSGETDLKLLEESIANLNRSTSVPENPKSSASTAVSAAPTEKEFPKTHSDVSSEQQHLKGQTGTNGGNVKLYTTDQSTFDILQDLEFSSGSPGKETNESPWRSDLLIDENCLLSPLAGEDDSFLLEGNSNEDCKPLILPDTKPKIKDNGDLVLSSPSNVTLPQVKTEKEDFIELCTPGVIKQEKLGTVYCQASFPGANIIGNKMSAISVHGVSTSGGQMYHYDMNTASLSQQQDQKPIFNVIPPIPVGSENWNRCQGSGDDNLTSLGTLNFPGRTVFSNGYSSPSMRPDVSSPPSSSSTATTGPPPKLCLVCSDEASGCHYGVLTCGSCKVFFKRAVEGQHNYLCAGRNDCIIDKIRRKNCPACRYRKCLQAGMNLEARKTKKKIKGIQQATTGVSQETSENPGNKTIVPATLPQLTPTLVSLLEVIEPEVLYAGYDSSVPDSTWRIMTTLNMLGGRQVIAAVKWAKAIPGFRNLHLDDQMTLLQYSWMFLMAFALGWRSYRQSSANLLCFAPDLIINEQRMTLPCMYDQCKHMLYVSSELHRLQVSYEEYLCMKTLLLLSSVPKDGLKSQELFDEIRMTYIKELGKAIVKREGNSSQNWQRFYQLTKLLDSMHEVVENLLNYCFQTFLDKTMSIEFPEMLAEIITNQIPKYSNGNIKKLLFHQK
Outline: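 CHO-K1 cells expressing nuclear EA and GR-ED fragments of b-gal; compounds titrated up to 46 uM final, 2 h at 37 C. GR nuclear translocation read as complemented b-gal luminescence after 1 h RT detection.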

[6] = target: 3',5'-cyclic-AMP phosphodiesterase 4B (Homo sapiens) (UniProt Q07343); experiment: qHTS Assay for Inhibitors of PDE-IV (AID 607; active = well fitted activation curve with a large enough effect in the main read-out, with a control signal flat, not every such curve was filed as active; note: % of control where 0% means no effect)
Chain of 3',5'-cyclic-AMP phosphodiesterase 4B (Homo sapiens) (Q07343 whole entry, looked up): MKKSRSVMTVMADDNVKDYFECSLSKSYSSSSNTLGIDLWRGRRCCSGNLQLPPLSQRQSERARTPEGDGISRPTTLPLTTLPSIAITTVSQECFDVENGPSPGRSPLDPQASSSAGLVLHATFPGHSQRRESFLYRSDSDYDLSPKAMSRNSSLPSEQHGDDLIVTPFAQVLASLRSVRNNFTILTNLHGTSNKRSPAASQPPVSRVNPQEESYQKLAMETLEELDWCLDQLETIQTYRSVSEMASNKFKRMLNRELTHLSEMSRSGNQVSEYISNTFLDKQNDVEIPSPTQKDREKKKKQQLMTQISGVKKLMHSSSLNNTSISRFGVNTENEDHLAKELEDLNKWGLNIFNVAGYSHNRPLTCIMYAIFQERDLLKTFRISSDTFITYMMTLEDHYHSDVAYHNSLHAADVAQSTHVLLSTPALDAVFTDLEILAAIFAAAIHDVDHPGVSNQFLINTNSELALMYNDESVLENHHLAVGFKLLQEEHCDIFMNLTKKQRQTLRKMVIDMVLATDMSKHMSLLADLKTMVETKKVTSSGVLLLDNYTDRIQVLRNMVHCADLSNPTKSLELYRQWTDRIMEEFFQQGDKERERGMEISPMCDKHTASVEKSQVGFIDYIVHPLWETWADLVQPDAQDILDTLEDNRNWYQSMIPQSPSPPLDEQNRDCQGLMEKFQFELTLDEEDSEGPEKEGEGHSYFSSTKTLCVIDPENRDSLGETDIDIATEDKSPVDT
Outline: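 Live HEK293 cells with a modified cyclic nucleotide-gated (CNG) channel report intracellular cAMP via membrane-potential dye fluorescence (ex 535/em 590 nm). Endogenous PDE-IV was targeted. Compounds were tested at up to 22.9 uM final; RO 20-1724 100 uM served as control.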

[7] = qHTS Assay for Lipid Storage Modulators (AID 1519; calls by dose curve); details: Drosophila S3 cells, BODIPY lipid droplet/cell ratio, laser cytometry, cells loaded with oleic acid
Outline: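 Cells seeded at 5,000 per well were treated with compounds over a concentration series and loaded with oleic acid (400 uM, as added). Lipid droplet fluorescence (488 nm excitation, 500-530 nm channel) was read by laser-scanning cytometry and normalized to 20 uM Triacsin C.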

[8] = Primary qHTS for small molecule stabilizers of the endoplasmic reticulum resident proteome: Secreted ER Calcium Modulated Protein (SERCaMP) assay (AID 1508630); note: % is set by controls: 0 for no effect and ±100 for the full control effect
Outline: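 GLuc-SERCaMP-expressing SH-SY5Y cells, pretreated 16 h with compound, are challenged with thapsigargin to empty ER calcium stores; after 4 h, coelenterazine is added directly to the medium and luminescence is imaged.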

[9] = qHTS Assay for Identifying Gametocytocidal Compounds (AID 743244);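 note: % is set by controls: 0 for no effect and ±100 for the full control effect; actives lower the fluorescent signal which means gametocytes are killed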; details: P. falciparum 3D7 stage III-V gametocytes, alamarBlue, 72 h; stronger effect = lower value
Outline: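 Viability read-out was resazurin reduction (alamarBlue, 24 h) measured at Ex 525/Em 598 nm. Beforehand, late-stage (III-V) 3D7 P. falciparum gametocytes at 20,000 cells/well were incubated with compound 72 h at 37C under 5% CO2.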

[10] = Primary qHTS for inhibitors of nuclear receptor binding SET domain protein 2 (NSD2) in an isogenic RCH-ACV NSD2 p.E1099K mutant (9B) (AID 1645876); note: nearly all actives have a fitted effect of over 70% in size
[11] = Primary qHTS for inhibitors of nuclear receptor binding SET domain protein 2 (NSD2) in an RCH-ACV wild type WT cells (2C) (AID 1645877); note: nearly all actives have a fitted effect of over 70% in size

CC(=O)N1CCC2(CC1)CN(c1ccccn1)C2
inactive: activity change, negative = inhibition [1] -8.91% | Potency [2] | activity change, negative = inhibition [3] 6.27% | activity, negative = inhibition [4] -0.186% | Potency [5] > 46 µM | Potency [6] | activity change, negative = inhibition ([7]; at 57.5 µM (top of the series)) 7.33% | Potency [8]
14.1%: max response ([7]; measured here: lipid channel max response)
3.77%: max response ([7]; measured here: cell count channel max response)

CN1[C@@H]2CCC[C@H]1CC(NC(=O)c1nn(C)c3ccccc13)C2 (stereo partly drawn)
inactive: max response [9] 3.13% | Potency [10] | Potency [11]
